HT1080 IDH1KD tx – kills HT-1080 cells with IDH1 knockdown; hit rate 2% among 360,000; HT-1080 IDH1 knockdown viability, ATP luminescence, 48 h; Potency, µM (top dose mostly 46.1 µM), most hits filed as cytotoxic
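After a 2 h attachment period, IDH1KD HT-1080 cells took pin-transferred compound for 48 h at 37 °C; ATP-based luminescence after 10 min room-temperature reagent incubation reported viability.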
HT1080-NT tox – kills 2HG-producing HT-1080-NT fibrosarcoma cells. HT-1080-NT fibrosarcoma viability, CellTiter-Glo ATP luminescence, 48 h. Potency, µM (titrated, usually from 46.1 µM), usual class: cytotoxic. hit rate 1.6% among 360,000. AID 686970;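 further: NT is the 2HG producing partner of a matched IDH1 knockdown line; nearly all actives have a fitted effect of over 55% in size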
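Viability by CellTiter-Glo luminescence after 48 h compound exposure at 37C of HT-1080-NT cells (750/well, RPMI, 5% FBS). % activity scaled between DMSO wells and medium-only wells, then curve-fitted and categorized by curve class.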
DT40 TDP1 CPT – growth inhibition of DT40 Tdp1-/-;hTDP1 cells with camptothecin (screen for TDP1 inhibitors); Potency, µM (top dose mostly 46.2 µM), hits mostly inhibitors; AID 686979; chicken DT40 Tdp1-/-;hTDP1 cells + 20 nM CPT, ATP luminescence, 48 h; hit rate 12% among 420,000; further: nearly all actives have a fitted effect of over 55% in size
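Chicken DT40 Tdp1-/- cells complemented with human TDP1, 400 cells/well, exposed to compounds plus 20 nM camptothecin for at least 48 h at 37 C; viability read as ATP content by CellTiter-Glo luminescence.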
IL-1B inflam inh – inflammasome signaling inhibition, IL-1 beta readout; THP-1 LPS/ATP IL-1B secretion, AlphaLISA, 16 h; stronger effect = lower value; activity change, % at 57.5 µM; hit rate 4.7% among 360,000; in the data active means activity change below about -50%; inconclusive means mostly about -30% to -49%
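Secreted IL-1B measured by AlphaLISA bead assay after 16 h compound exposure of THP-1 cells; compounds (final up to 57.5 uM) added 1 h before LPS (250 ng/mL) and ATP (1.25 mM) stimulation; lower signal means less secretion.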
DT40 TDP1 no CPT – qHTS for Inhibitors of human tyrosyl-DNA phosphodiesterase 1 (TDP1): qHTS in cells in absence of CPT | Potency, µM (doses to about 46.2 µM), most hits filed as inhibitors | AID 686978, 2013 | DT40 Tdp1-/- hTDP1 cells, no CPT, ATP luminescence, 48 h | hit rate 15% among 420,000; further: nearly all actives have a fitted effect of over 55% in size
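Readout: luminescence from CellTiter-Glo after 30 min in the dark at RT. Cells: DT40 Tdp1-/- with stable hTDP1, 400/well. Exposure: compounds alone, ≥48 hr, 37 °C.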
Numbers stand for hits; i = inactive; ? = inconclusive; nt = no result shown; [ ] = another dose, or the depositor's remark. Sampled rows, rich in hits. Any-hit rate of the full collection: about 19%. Unless noted, the call rests on the fitted dose curve; in most records, active means well fitted curve in the direction sought with a large enough effect; inconclusive means small, poorly fitted or top-dose-only effect, or another doubt; inactive means no such curve, though single readings can be large; an effect the other way counts as inactive or inconclusive.

SMILES	HT1080 IDH1KD tx	HT1080-NT tox	DT40 TDP1 CPT	IL-1B inflam inh	DT40 TDP1 no CPT
COCCN(C(=O)CCCC(=O)Nc1ccccn1)C(C(=O)NC1CCCCC1)c1ccc(C)cc1 (stereo not given)	i	i	i	i	?
O=[N+]([O-])c1ccc2cn(-c3ccccc3)nc2c1	i	i	?	i	?
Cc1ccc(-c2nc(CS(=O)(=O)CC(=O)N3CCN(c4ccccc4)CC3)c(C)o2)cc1	nt	nt	?	nt	23.1µM
O=C(Nc1cccnc1)c1ccc(Oc2ccccc2)cc1	25.9µM	?	23.1µM	i	?
O=C(CSc1nc2ccc(Cl)cc2[nH]1)NCc1ccco1	i	i	i	-67	?
CCOc1ccccc1CNC(=O)C1CCN(c2nc3ccccc3o2)CC1	i	i	18µM	?	?
CCCN(CC(=O)Nc1ccccc1C)C(=O)CCl	4.1µM	8.2µM	2.6µM	-95	2.1µM
c1ccc2sc(NC3=NCN(CCN4CCOCC4)CN3)nc2c1	i	i	i	i	?
CCOc1ccc(C(=O)Nc2cccc(-c3ccc(N4CCOCC4)nn3)c2)cc1OCC	i	i	?	i	10µM
COc1ccc(CN2C(=O)c3ccc(C(=O)O)cc3C2=O)cc1	i	i	i	i	i
CCOC(=O)c1cnc2ccc(OC)cc2c1Nc1ccc2c(c1)OCCO2	?	?	?	i	18.4µM
CSCCC(C(=O)Nc1c(C)cccc1C)N1CCN(C/C=C/c2ccccc2)CC1 (stereo not given)	i	i	?	i	13µM
Cc1cccc(COCCN2CCN(S(=O)(=O)c3ccccc3)CCC2=O)c1	i	i	i	i	i
O=C(CN1CSCC1=O)N1CCN(S(=O)(=O)c2ccc(Cl)cc2)CC1	i	i	i	i	i
CCN(CCCNC(=O)c1cc2c(-c3cccc(OC)c3)nn(C)c2s1)Cc1ccccc1	?	?	9.2µM	-84.5	?
NC(C(=O)O)c1ccc(P(=O)(O)O)cc1 (stereo not given)	nt	nt	i	nt	i
N#Cc1c(SCC(=O)N2CCOCC2)nsc1SCC(=O)N1CCOCC1	i	i	i	i	i
O=C(Nc1ccc(F)cc1)C1C2CCC3C(CCC21)C3(Cl)Cl (stereo not given)	i	i	?	nt	18µM
O=C(CCC(=O)c1ccc(Cl)cc1)OCn1nnc2ccccc2c1=O	i	i	i	i	i
CCn1c(=O)c2cc(C(=O)Nc3cccc(C(F)(F)F)c3)sc2c2ccccc21	nt	nt	7.3µM	nt	9.2µM
COc1ccc(C2c3[nH]c4ccccc4c3C[C@H]3C(=O)N(c4ccccc4C(=O)NCCN4CCOCC4)C(=O)N23)cc1 (stereo not given in full)	i	i	23.1µM	i	?
CC(=O)CCC(=O)OCC(=O)c1ccc(C(F)(F)F)cc1	i	i	i	i	i
COc1ccc(NC(=O)C2c3ccccc3OCC(=O)N2C2CC2)cc1 (stereo not given)	i	i	i	i	i
COC(=O)c1ccc2nc(C)cc(Nc3cccc(Cl)c3C)c2c1	nt	nt	11.6µM	nt	13µM
COc1cc(C(=O)NCC(=O)OCCN2C(=O)c3ccccc3C2=O)cc(OC)c1OC	i	i	i	i	i
SMILES	HT1080 IDH1KD tx	HT1080-NT tox	DT40 TDP1 CPT	IL-1B inflam inh	DT40 TDP1 no CPT
COc1ccc(-c2nn3c(-c4cc(-c5ccccc5)n[nH]4)nnc3s2)cc1OC	nt	nt	2.8µM	nt	4.5µM
CCOC(=O)/C(=C(/C)N)C1CC(=O)NC1=O (stereo not given)	i	i	i	i	i
O=C(NCCc1csc(-c2ccccc2)n1)c1ccc(Br)o1	i	i	?	i	20.6µM
CCCCN(CCCC)S(=O)(=O)c1ccc2[nH]c(=O)[nH]c2c1	i	?	i	i	i
CC1Sc2ccc(S(=O)(=O)NCCc3ccc(Cl)cc3)cc2NC1=O (stereo not given)	i	i	i	i	?
N#Cc1sc(C(N)=O)c(-c2ccccc2)c1-c1ccccc1	i	i	i	i	i
O=C(NNC(=O)c1ccccc1O)c1cccc(Br)c1	i	i	?	i	?
CCOc1ccc(OCC)c(NC(=O)c2nnn(Cc3cc(Br)ccc3OC)c2N)c1	nt	nt	i	nt	i
CCC(CC)C(=O)N(C)c1c(C)nc2c(OCc3ccccc3C)cccn12	?	i	6.5µM	i	7.3µM
O=C(Nc1cccc2c1CCCC2)c1cc([N+](=O)[O-])ccc1Cl	20.6µM	16.4µM	?	?	25.9µM
C=CCn1c(C(C)C)nc2ccccc21	i	i	i	i	i
Cc1ccc(N2NC(=O)/C(=C\c3cc4c(cc3[N+](=O)[O-])OCO4)C2=O)cc1C	i	i	?	-105	?
Cc1ccc(Cl)cc1N1CCN(C(=O)c2noc(C(C)C)c2[N+](=O)[O-])CC1	?	?	23µM	-81	?
COc1ccc(-c2csc(C(C)(NC(C)=O)c3ccccc3)n2)cc1 (stereo not given)	i	i	?	i	16.4µM
COCCNC(=O)C1(C)CCN(C(=O)c2ccc(SC(F)(F)F)cc2)C1 (stereo not given)	i	i	i	i	i
CC(C)(C)c1ccc(CC(=O)N2CCC2(C)C(=O)O)cc1 (stereo not given)	i	i	i	i	i
Cc1ccc(S(=O)(=O)CCC(=O)Nc2ccccc2C)cc1	i	i	?	i	23.1µM
O=C(N/N=C/c1ccccc1F)c1cccc2ccccc12	i	i	?	i	?
CCc1c(C)nc2ncnn2c1NCCc1ccc(OC)c(OC)c1	i	i	15µM	i	13µM
COCC(=O)Nc1cc(C(=O)N2CCOc3ccccc3C2)cc2nc(-c3cccnc3)n(C)c12	nt	nt	i[9.04 µM]	nt	i
CCOC(=O)N1CCN(S(=O)(=O)c2cc([N+](=O)[O-])c(C)cc2C)CC1	i	i	?	i	i
O=C(Nc1ccc2c(c1)Cc1cc([N+](=O)[O-])ccc1-2)C(F)(F)F	i	i	?	i	6.51µM
FC(F)Oc1ccc(NC(=S)NCc2ccccc2)cc1Cl	?	?	16µM	-89	?
Cc1ccc(Cl)cc1-c1cc(C(=O)NCc2cccc(Cl)c2)[nH]n1	?	?	18.4µM	-50.7	?
CCc1cc(C(=O)NC2CCCc3c2cnn3-c2ccc(F)cc2F)no1 (stereo not given)	i	i	21µM	i	18µM
O=C(c1ccc(S(=O)(=O)Cc2cc(F)ccc2F)c([N+](=O)[O-])c1)N1CCCCC1	i	i	?	-110	23µM
CCOC(=O)NS(=O)(=O)c1ccc(CCNC(=O)c2cc(C)on2)cc1	i	i	i	i	i
CC1(C(=O)Nc2ccc(Cl)c(C(F)(F)F)c2)Cc2c(-c3ccc4c(c3)OCO4)ccnc2O1 (stereo not given)	?	?	?	i	?
O=C(N/N=C/c1ccc(-c2cccc(C(F)(F)F)c2)o1)c1cccc(F)c1	?	?	18µM	i	14µM
O=C(O)CCN1c2ccccc2Sc2ccccc21	i	i	i	i	i

Screening results as filed in PubChem BioAssay.
